Reference: article PMC4336329 (PLoS ONE, 2015)
Among all 310,000 compounds or so, about 14,000 (4.5%) showed an effect of 50% or more. The effect is printed as a negative number. The sample holds strong results, similar compounds and a random draw of the others, so the mix is not that of the screen.

What follows are compounds tested against human ether-à-go-go-related gene (hERG) potassium channel (human, UniProt Q12809) (assay: primary screen, population patch clamp on CHO cells stably expressing hERG; higher = less effect of the substance).
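Note: peak tail current of the secondary pulse compared with the same well before compound.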

Sequence of human ether-à-go-go-related gene (hERG) potassium channel (Q12809 whole entry, looked up): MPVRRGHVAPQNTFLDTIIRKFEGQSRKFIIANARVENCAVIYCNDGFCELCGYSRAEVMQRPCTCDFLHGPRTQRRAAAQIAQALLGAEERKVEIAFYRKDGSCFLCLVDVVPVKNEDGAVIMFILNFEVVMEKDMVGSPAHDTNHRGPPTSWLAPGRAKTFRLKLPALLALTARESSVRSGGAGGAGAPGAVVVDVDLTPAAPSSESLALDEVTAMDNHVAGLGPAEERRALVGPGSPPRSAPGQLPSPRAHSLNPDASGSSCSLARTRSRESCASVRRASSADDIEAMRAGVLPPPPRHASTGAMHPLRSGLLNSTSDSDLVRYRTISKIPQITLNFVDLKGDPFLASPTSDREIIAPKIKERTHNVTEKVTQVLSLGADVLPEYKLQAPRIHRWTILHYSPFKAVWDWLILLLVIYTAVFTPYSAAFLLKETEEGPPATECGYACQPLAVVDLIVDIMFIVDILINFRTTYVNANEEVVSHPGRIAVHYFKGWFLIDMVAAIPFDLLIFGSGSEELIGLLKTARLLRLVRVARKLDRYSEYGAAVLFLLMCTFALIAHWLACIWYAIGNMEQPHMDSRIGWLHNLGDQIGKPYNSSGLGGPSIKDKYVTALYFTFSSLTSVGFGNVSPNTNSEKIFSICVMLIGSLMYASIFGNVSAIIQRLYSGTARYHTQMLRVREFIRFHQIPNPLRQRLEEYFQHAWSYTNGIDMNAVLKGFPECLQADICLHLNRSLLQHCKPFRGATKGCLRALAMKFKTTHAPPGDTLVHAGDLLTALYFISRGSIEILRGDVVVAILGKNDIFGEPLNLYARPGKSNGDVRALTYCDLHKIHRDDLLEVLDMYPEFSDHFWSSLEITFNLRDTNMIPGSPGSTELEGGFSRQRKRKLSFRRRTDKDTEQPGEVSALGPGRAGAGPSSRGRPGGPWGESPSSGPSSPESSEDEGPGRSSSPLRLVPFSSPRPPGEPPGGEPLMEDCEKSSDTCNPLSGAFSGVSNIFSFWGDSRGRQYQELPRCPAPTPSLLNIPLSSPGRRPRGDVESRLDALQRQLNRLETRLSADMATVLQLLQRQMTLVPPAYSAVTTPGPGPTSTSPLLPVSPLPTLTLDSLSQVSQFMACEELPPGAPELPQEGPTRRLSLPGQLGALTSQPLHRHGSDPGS

Row | SMILES | hERG current change (%, negative = inhibition) at 10uM [%]
1 | C=CCOc1ccc(CNn2cn[nH]c2=S)cc1OCC | 12.7
2 | O=C(O)C1CCCN(S(=O)(=O)c2ccc(F)cc2)C1 (centres unmarked) | 20.4
3 | COc1ccc(N(CC(=O)NCc2cccc(OC)c2)S(=O)(=O)c2c(C)noc2C)cc1 | -41.1
4 | CCCCN(C)CCN1C(=O)C2C(C(=O)Nc3ccc(Cl)cc3)C3C=CC2(O3)C1C(=O)NC1CCCCC1 (centres unmarked) | -70.2
5 | CCCCN(CC)Cc1ccc(CNC(=S)Nc2ccc(C)cc2Cl)o1 | -32.1
6 | Cc1cccc(NC(=S)N(CCCN(C)C)Cc2cc3cc4c(cc3[nH]c2=O)OCO4)c1 | -52.7
7 | O=C(CCCN1C(=O)C(c2ccccc2)Oc2cccnc21)Nc1cccc(F)c1 (centres unmarked) | -50.2
8 | O=C(Nc1ccccc1C(=O)Nc1ccccn1)c1ccc([N+](=O)[O-])cc1 | -18
9 | CC(C)c1ccc(OCc2cccc(C(=O)N/N=C/c3cccnc3)c2)cc1 | -5.29
10 | Cc1ccc2c(c1)nnn2C1CCN(CC(=O)Nc2ccc(F)cc2)CC1 | -65.4
11 | COc1cc(/C=C(\C#N)c2nc3ccccc3[nH]2)cc(Br)c1OCc1ccccc1 | 0.571
12 | O=C(c1cn(Cc2ccccc2)c2ccccc12)C1CC1 | 7.67
13 | CCOC(=O)N1CCN(C(=O)COC(=O)C2CCN(S(=O)(=O)c3ccc(C)c(C)c3)CC2)CC1 | -62.1
14 | COc1ccccc1N1CCN(CCNC(=O)Nc2cccc(C)c2C)CC1 | -68.8
15 | CC1CN(C(=O)COC(=O)c2c(Cl)cccc2Cl)CC(C)O1 (centres unmarked) | 6.73
16 | CCOc1ccc(-n2c(N)c(C(=O)N3CCN(C)CC3)sc2=S)cc1 | -51
17 | COc1cccc(C2CC(c3ccccc3Cl)n3nc(N)nc3N2)c1 (centres unmarked) | -9.01
18 | CCSCCOC(=O)C1=C(C)N(C)C(=O)NC1c1ccc2c(c1)OCO2 (centres unmarked) | 5.29
19 | CN1CCc2c(sc3c2C(=O)NC(/C=C/c2ccco2)N3)C1 (centres unmarked) | -27.4
20 | OC1CCCN(Cc2ccc3ccc4cccc5ccc2c3c45)C1 (centres unmarked) | -4.79
21 | Cc1sc2c(c1C)C(c1cccs1)=NCC(=O)N2CC(=O)NCc1cccs1 | -56.2
22 | CCOc1cccc(CNCCNC(=O)c2nonc2N)c1.Cl | -7.85

Row | SMILES | hERG current change (%, negative = inhibition) at 10uM [%]
23 | CN1CC(C(=O)c2ccc(Cl)cc2)C(c2ccc(Cl)cc2Cl)C1 (centres unmarked) | -49.2
24 | CCN(CC)CCNCc1cc(Cl)ccc1OCc1ccccc1F.Cl | -72.8
25 | Cn1c(-c2ccc(F)cc2)cnc1NCc1cccc(F)c1 | -46
26 | Cc1ccc(C(=O)N/C(=C\c2cn(S(=O)(=O)N(C)C)c3ccccc23)C(=O)NCCCn2ccnc2)cc1 | -28.6
27 | COc1cccc(NC(=O)Nc2c(C)n(C)n(-c3ccccc3)c2=O)c1 | 3.91
28 | COc1ccc(C(=O)N/C(=C/c2cccs2)C(=O)NN)cc1OC | 13.7
29 | Cc1ccc(C)c(N(C(=O)CNC(=O)c2ccco2)C(C(=O)NC2CCCCC2)c2cccnc2)c1 (centres unmarked) | 15.3
30 | COc1ccc2c(c1)CC(N1CCN(C)CC1)c1cc(OC)ccc1S2.O=C(O)/C=C\C(=O)O (centres unmarked) | -25.9
31 | CCn1c(=NC(=O)CS(=O)(=O)c2ccc(C)cc2)sc2cccc(OC)c21 | -0.869
32 | O=C(CCCc1ccccc1)NCc1ccc(Cl)cc1 | -15.3
33 | Cc1ccccc1C(=O)Nc1cccc(C(=O)N/N=C/c2cc(Cl)cc([N+](=O)[O-])c2O)c1 | 7.34
34 | Cn1nc(C(=O)N2CCN(c3ccc(F)cc3)CC2)c2c1-c1ccccc1S(=O)(=O)C2 | -54.3
35 | Cc1cc(N/N=C/c2ccc(F)cc2)nc(NCc2ccccc2)n1 | -64.2
36 | CN(CCCN1CCOCC1)C(=O)c1cc(COc2c(F)cccc2F)on1 | 2.44
37 | COc1ccc(NC(=O)N2CCC(c3nc4ccccc4[nH]3)CC2)cc1 | 9.26
38 | CCOc1ccccc1-n1c(SCC(=O)NC(C)(C)C)nnc1-c1ccoc1C | 1.75
39 | COc1ccc([C@H]2CC(=O)C=C(c3ccc(OC(F)(F)F)cc3)C2)cc1 | 5.59
40 | CC1CCC(NC(=O)CCCn2sc3ccccc3c2=O)CC1 (centres unmarked) | 15.4
41 | CCc1cc2c(=O)n(Cc3ccco3)c(SCc3c(C)noc3C)nc2s1 | -5.47
42 | CC(CCc1ccccc1)NC(=S)NC1CCCCC1 (centres unmarked) | 12
43 | O=C(CN1CCCC1)Nc1ccc([N+](=O)[O-])cc1 | -22.6
44 | COc1ccc(-c2cc(C(F)F)nc(-n3nc(C)cc3C)n2)cc1 | 11.7
